The record followed here is PubChem BioAssay (NCATS).

Inconclusive results are not listed. Activity calls are given as the source filed them. Unless noted, calls follow the shape of the dose curve; as a rule, active = well fitted curve in the direction sought with a large enough effect; inconclusive = small, poorly fitted or top-dose-only effect, or another doubt; inactive = no such curve, though single readings can be large; an effect the other way counts as inactive or inconclusive.

Assay [1] in a line: AP1 Signaling Pathway (AID 357; active = well fitted curve in either direction with a large enough effect, not every such curve was filed as active; also: % is scaled to controls: 0 for no effect and ±100 for the full control effect). In outline: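 AP-1-bla ME-180 cells with beta-lactamase reporter under AP-1 response element, stimulated with EC50 EGF; compounds titrated, 5 hours at 37 degrees Celsius. CCF4 read at 460/530 nm ratio; positive and negative modulators judged by AC50.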
Assay [2] in a line: NFAT Signaling Pathway (AID 444; active = well fitted curve in either direction with a large enough effect, not every such curve was filed as active;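 also: carbachol stimulus at about its EC50 of 1 µM final; % is scaled to controls: 0 for no effect and ±100 for the full control effect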). As to conditions: Jurkat NFAT-bla M1, carbachol, beta-lactamase ratio, 5 h; at 17.2 µM (top of the series). A digest of the protocol:
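Jurkat cells with NFAT-driven β-lactamase reporter and co-expressed M1 receptor, stimulated with carbachol (final 1 uM, ~EC50), compound titration, 5 h at 37 °C. CCF4 loaded 1 h at RT; 460/530 nm ratio gave %activity and AC50.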

The nature of assay [3]: Stat Signaling Pathway (AID 446; active = well fitted curve in either direction with a large enough effect, not every such curve was filed as active;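 also: ME-180 cervical cancer cells given 40 pM IL-6 alongside compound; SIE-controlled beta-lactamase reporter measured as 460/530 nm FRET emission ratio; % is scaled to controls: 0 for no effect and ±100 for the full control effect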). A digest of the protocol: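 FRET read-out (405 nm excitation, 460/530 nm emission) of a beta-lactamase reporter under a STAT-inducible element in ME-180 cervical carcinoma cells. Cells with compound receive 40 pM IL-6 for 5 h. Values are normalised to AC90 stimulation and AC90 JAK-inhibitor controls.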
Assay [4] concerns the target Glucocorticoid receptor (Homo sapiens) (UniProt P04150). Description: GR-GFP Redistribution (AID 450;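 active = compounds whose dose series gives a full or clear partial fitted curve of increased nuclear translocation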; also: potency is read from the fitted curve at half-maximal effect). The following applies: U2OS GR-GFP nuclear translocation, laser cytometry, 2 h.
Assay [5] has the same target. Description: GR-EFC Redistribution (AID 451; calls by dose curve; also: potency is read from the fitted curve at half-maximal effect). The following applies: CHO-K1 GR-EFC translocation, beta-gal luminescence, 2 h. A digest of the protocol:
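CHO-K1 cells expressing nuclear EA and GR-ED fragments of b-gal; compounds titrated up to 46 uM final, 2 h at 37 C. GR nuclear translocation read as complemented b-gal luminescence after 1 h RT detection.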

For assay [6], the target named is Mitogen-activated protein kinase 10 (Mus musculus) (UniProt Q61831). Description: JNK3 AlphaScreen Assay (AID 530; active = well fitted curve in either direction with a large enough effect, not every such curve was filed as active;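 also: kinase came from lysate of stimulated human HepG2 cells; signal reports phosphorylation of biotinylated GST-cJun 1-79 at Ser73 with 10 µM ATP; % is scaled to controls: 0 for no effect and ±100 for the full control effect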). In outline:
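HepG2 lysate (IL-1b/TNFa pre-activated) + biotin-GST-cJun 1-79 + anti-pSer73 cJun; cpd titration, 15 min RT; ATP 10 uM start; Tris pH 7.6, MgCl2, DTT, vanadate; beads in EDTA buffer; AlphaScreen.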
(In general: Bead proximity is the source of the signal in Alpha formats.)

Assay [7] has as its target 3',5'-cyclic-AMP phosphodiesterase 4B (Homo sapiens) (UniProt Q07343). Description: qHTS Assay for Inhibitors of PDE-IV (AID 607; active = well fitted activation curve with a large enough effect in the main read-out, with a control signal flat, not every such curve was filed as active; also: % of control where 0% means no effect). In outline: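 Cell-based read-out of cAMP via a modified cyclic nucleotide-gated channel and membrane potential dye (535/590 nm) in HEK293 cells expressing PDE4 endogenously. Compounds tested up to 22.9 uM final; 100 uM RO 20-1724 reference.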

A short description of assay [8]: qHTS Assay for Lipid Storage Modulators (AID 1519; calls by dose curve). The following applies: Drosophila S3 cells, BODIPY lipid droplet/cell ratio, laser cytometry, cells loaded with oleic acid. A digest of the protocol:
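Cells seeded at 5,000 per well were treated with compounds over a concentration series and loaded with oleic acid (400 uM, as added). Lipid droplet fluorescence (488 nm excitation, 500-530 nm channel) was read by laser-scanning cytometry and normalized to 20 uM Triacsin C.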

In assay [9] the target is Ubiquitin carboxyl-terminal hydrolase 1 (Homo sapiens) (UniProt O94782). Put plainly: Inhibitors of USP1/UAF1: Pilot qHTS (AID 504865). Also: nearly all actives have a fitted effect of over 35% in size. Also: potency is read from the fitted curve at half-maximal effect. A digest of the protocol: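 In 50mM HEPES pH 7.8 containing 0.5mM EDTA, 1mM TCEP, 0.1 mg/ml BSA and 0.01% Tween-20, 1nM USP1/UAF1 is exposed to compound for 15 min, then Ub-Rho (150nM final) is added and fluorescence is read over time.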
In general terms: Quantitative high-throughput screening tests each substance at several concentrations.

Assay [10] addresses Cytochrome P450 1A2 (Homo sapiens) (UniProt P05177). Put plainly: p450-cyp1a2 (AID 410; calls by dose curve; also: potency is read from the fitted curve at half-maximal effect). A digest of the protocol:
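Read-out is luminescence from luciferin produced by CYP1A2 demethylation of Luciferin-ME (100uM, at Km). Detection reagent stopped the 60 min NADPH-dependent reaction; signals were normalized to 57 uM furafylline.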

The target in assay [11] is Cytochrome P450 3A4 (Homo sapiens) (UniProt P08684). Put plainly: qHTS Assay for Activators of Cytochrome P450 3A4 (AID 885). Also: nearly all actives have a fitted effect of over 65% in size. A digest of the protocol:
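Luminescent readout of luciferin formed from 25 uM Luciferin-PPXE (KM level) by 20 nM CYP3A4 in 200 mM KPO4, with 60 min NADPH-driven reaction at room temperature after 10 min compound exposure. Ketoconazole (57 uM) defined 100% inhibition.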

For assay [12], the target named is ATP-dependent 6-phosphofructokinase (Trypanosoma brucei brucei) (UniProt O15648). Description: qHTS Assay to Find Inhibitors of T. brucei phosphofructokinase: hit validation (AID 492961). Also: % is scaled to controls: 0 for no effect and ±100 for the full control effect. In outline:
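Luminescence from ADP-Glo reports ADP generated as T. brucei PFK (1.25 nM) phosphorylates 0.5 mM fructose-6-phosphate using 0.1 mM ATP. Reactions ran 45 min at room temperature, pH 8.0.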

Assay [13] concerns the target Luciferin 4-monooxygenase (Photinus pyralis) (UniProt P08659). Description: Biochemical firefly luciferase enzyme assay for NPC (AID 624030).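 Also: purified P. pyralis luciferase at 10 nM with luciferin and ATP substrate; 0% = DMSO and -100% = full luciferase inhibition by PTC124 control; nearly all actives have a fitted effect of over 70% in size.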 In outline:
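Purified P. pyralis luciferase at 10 nM in 50 mM Tris Acetate (final), luminescence read within 5 minutes of enzyme addition to compounds. Activity normalised to PTC124 versus DMSO; concentration-response curves classed by r2, magnitude and activity.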

The nature of assay [14]: S16 Schwann cell PMP22 intronic element firefly luciferase assay (AID 624032).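 Also: plate controls were DMSO for no effect and PTC124 positive control mean for full effect; nearly all actives have a fitted effect of over 30% in size.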 In outline: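 Rat S16 Schwann cells stably carrying firefly luciferase driven by a PMP22 intronic element, in 10% FBS, treated 24 h at 37 C. ONE-Glo luminescence normalized to PTC124 control and DMSO (0%); curves classed by r2, magnitude and activity.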
Assay [15] in a line: qHTS profiling for inhibitors of Plasmodium falciparum proliferation (AID 504749). Also: nearly all actives have a fitted effect of over 60% in size. Also: potency is read from the fitted curve at half-maximal effect.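 As to activity, negative = inhibition: 0% = DMSO vehicle and full inhibition = artemisinin control.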 As to conditions: P. falciparum in erythrocytes, SYBR Green DNA, 72 h. In outline:
(§1)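 SYBR Green fluorescence (ex 485 nm, em 535 nm) reports parasite DNA after 72 h compound exposure of infected red cells at 0.3% parasitemia, 2.5% hematocrit; signal normalized to 0.29 uM artemisinin and vehicle wells.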

A further assay has as its system C2A. The assay is described as above. The following applies: P. falciparum in erythrocytes, SYBR Green DNA, 72 h; series mostly up to 28.7 µM. In outline:
as §1

Another assay has as its system CP192. The description is as above. The following applies: P. falciparum in erythrocytes, SYBR Green DNA, 72 h; series mostly up to 28.7 µM. In outline: as §1
Another assay relates to CP262. The assay is described as above. As to conditions: P. falciparum in erythrocytes, SYBR Green DNA, 72 h; series mostly up to 28.7 µM. In outline: as §1
The test system of a further assay is CP286. Described as above. As to conditions: P. falciparum in erythrocytes, SYBR Green DNA, 72 h; series mostly up to 28.7 µM. In outline: as §1
A further assay has as its system FAB9. Described as above. As to conditions: P. falciparum in erythrocytes, SYBR Green DNA, 72 h; series mostly up to 28.7 µM. A digest of the protocol:
as §1

Where [16] appears, read: measured here: cell count channel max response.
Where [17] appears, read: measured here: lipid channel max response.

Chain of Ubiquitin carboxyl-terminal hydrolase 1 (Homo sapiens) (O94782 whole entry, looked up): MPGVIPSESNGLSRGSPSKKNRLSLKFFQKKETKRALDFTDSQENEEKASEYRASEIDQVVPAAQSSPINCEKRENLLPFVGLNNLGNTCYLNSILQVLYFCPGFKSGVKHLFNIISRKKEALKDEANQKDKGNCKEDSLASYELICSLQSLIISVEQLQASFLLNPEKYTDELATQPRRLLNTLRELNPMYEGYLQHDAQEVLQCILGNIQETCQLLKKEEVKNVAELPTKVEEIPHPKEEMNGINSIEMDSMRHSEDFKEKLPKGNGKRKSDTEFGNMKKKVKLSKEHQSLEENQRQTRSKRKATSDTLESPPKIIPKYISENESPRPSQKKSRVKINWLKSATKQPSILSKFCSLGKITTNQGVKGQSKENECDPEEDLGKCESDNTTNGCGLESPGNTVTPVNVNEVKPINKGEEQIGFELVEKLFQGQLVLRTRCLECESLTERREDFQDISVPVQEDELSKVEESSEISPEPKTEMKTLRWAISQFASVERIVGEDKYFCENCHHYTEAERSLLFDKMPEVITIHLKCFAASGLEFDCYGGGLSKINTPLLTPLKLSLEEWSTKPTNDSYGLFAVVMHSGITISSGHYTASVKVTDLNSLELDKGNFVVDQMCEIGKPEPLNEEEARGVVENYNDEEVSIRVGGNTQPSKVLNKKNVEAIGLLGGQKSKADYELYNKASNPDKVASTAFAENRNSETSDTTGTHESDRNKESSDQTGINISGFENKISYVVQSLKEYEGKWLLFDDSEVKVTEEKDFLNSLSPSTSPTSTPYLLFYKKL
Chain of Glucocorticoid receptor (Homo sapiens) (P04150 whole entry, looked up): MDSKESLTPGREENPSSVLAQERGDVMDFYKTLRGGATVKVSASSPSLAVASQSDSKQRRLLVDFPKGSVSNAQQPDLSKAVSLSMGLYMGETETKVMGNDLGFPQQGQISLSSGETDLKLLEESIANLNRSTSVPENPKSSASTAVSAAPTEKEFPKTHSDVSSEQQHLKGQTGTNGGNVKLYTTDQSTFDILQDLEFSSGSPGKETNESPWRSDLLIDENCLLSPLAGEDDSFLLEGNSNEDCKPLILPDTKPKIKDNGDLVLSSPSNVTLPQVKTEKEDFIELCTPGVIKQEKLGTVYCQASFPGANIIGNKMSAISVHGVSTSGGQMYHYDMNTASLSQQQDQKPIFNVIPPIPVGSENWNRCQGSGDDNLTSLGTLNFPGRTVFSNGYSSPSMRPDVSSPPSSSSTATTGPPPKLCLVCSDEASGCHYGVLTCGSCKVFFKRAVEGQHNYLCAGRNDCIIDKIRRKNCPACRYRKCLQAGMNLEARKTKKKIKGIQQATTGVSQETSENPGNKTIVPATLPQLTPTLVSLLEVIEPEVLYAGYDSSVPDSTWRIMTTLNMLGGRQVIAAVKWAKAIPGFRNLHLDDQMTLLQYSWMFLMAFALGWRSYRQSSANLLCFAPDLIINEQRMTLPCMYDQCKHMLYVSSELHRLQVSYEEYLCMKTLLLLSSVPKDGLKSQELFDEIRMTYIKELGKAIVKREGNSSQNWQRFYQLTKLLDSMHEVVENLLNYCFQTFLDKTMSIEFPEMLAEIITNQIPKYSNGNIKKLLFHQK
Chain of Cytochrome P450 1A2 (Homo sapiens) (P05177 whole entry, looked up): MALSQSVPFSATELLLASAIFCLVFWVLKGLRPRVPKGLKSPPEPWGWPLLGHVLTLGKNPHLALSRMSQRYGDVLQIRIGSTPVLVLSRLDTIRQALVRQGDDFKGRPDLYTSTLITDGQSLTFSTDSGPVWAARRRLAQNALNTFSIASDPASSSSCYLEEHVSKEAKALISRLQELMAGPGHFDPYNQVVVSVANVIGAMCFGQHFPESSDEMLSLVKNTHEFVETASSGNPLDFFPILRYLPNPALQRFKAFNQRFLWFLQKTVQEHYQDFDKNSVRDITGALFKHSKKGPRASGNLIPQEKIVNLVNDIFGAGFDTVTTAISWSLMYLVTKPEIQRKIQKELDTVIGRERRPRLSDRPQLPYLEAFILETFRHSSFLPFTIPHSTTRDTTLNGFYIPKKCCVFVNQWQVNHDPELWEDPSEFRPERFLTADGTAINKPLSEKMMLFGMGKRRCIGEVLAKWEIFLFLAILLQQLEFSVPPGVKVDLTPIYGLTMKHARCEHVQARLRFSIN
Chain of 3',5'-cyclic-AMP phosphodiesterase 4B (Homo sapiens) (Q07343 whole entry, looked up): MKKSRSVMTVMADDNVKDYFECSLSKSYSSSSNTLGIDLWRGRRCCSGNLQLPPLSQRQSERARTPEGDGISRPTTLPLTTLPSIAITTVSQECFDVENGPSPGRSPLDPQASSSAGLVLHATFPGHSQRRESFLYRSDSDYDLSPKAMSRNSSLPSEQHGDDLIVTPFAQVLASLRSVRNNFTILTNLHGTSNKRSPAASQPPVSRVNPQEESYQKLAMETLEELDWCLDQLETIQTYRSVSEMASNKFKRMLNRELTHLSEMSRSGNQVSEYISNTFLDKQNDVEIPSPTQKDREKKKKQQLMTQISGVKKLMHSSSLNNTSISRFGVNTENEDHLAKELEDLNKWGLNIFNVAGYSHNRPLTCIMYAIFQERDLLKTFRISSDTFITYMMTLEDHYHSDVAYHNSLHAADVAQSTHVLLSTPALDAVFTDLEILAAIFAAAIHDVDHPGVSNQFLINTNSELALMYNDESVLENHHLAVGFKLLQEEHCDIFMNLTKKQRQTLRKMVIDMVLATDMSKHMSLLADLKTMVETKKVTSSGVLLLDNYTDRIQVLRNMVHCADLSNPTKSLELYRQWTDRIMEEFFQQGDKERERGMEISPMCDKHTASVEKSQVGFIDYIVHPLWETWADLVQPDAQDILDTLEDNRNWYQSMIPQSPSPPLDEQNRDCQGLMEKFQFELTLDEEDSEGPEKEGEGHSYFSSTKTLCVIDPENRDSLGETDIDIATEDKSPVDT
Chain of ATP-dependent 6-phosphofructokinase (Trypanosoma brucei brucei) (O15648 whole entry, looked up): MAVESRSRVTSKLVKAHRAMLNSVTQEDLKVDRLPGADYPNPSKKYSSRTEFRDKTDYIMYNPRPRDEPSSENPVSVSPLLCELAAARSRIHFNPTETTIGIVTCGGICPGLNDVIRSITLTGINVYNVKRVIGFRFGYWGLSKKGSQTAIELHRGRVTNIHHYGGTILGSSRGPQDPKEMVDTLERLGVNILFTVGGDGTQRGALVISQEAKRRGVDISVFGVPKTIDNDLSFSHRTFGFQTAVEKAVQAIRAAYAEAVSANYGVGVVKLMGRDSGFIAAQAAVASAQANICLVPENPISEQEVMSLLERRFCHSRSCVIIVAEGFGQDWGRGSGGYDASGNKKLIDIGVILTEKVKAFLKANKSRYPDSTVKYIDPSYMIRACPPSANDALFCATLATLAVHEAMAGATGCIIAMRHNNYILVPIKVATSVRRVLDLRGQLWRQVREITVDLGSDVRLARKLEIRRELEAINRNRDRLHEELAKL
Chain of Luciferin 4-monooxygenase (Photinus pyralis) (P08659 whole entry, looked up): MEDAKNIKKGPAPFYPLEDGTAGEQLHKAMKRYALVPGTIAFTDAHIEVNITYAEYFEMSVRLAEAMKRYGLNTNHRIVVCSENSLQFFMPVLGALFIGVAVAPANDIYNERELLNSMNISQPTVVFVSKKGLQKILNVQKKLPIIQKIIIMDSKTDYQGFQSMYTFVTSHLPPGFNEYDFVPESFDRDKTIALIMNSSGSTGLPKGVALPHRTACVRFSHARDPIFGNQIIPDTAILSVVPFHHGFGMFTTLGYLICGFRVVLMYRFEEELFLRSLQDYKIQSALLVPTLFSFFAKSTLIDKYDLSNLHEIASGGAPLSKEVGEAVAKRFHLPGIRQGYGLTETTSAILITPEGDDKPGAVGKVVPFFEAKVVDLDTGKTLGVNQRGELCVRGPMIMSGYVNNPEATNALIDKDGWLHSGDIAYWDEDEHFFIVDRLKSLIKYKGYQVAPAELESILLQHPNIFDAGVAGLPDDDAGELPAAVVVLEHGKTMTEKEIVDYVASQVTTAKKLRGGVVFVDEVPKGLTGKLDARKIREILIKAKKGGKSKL
Chain of Cytochrome P450 3A4 (Homo sapiens) (P08684 whole entry, looked up): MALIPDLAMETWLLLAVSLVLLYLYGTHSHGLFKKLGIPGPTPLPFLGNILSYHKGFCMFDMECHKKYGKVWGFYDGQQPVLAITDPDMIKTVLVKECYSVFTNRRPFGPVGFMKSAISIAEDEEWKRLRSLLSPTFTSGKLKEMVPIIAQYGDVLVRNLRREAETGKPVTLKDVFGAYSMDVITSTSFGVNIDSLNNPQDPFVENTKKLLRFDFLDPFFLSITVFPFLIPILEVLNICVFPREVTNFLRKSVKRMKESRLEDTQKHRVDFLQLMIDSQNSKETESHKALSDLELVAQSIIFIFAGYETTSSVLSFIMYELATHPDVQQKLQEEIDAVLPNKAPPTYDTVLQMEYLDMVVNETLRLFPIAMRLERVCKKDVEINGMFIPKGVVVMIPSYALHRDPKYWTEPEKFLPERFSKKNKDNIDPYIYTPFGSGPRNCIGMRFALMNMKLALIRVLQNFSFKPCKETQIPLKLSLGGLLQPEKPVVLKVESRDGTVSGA

As to `CO[C@H]1C=C2CCN(C)[C@@H]2[C@@H]2c3cc4c(cc3C(=O)O[C@H]21)OCO4`, the call in assay [1], in assay [3] and in assay [6] was inactive. Besides, the activity change, negative = inhibition was 8.91% (inactive) in assay [2] and 0.781% (inactive) in assay [8] (at 25.7 µM (top of the series)). Besides, the Potency in assay [4] and in assay [5] was > 20.6 µM (inactive) throughout. The Potency entry in assay [7] and in assay [9] was “inactive” each time. Moreover, the max response in assay [8] (setting [16]) was -13.3%; in [8] (setting [17]), -11.4%.
For `CC(C)N(CC[C@@](C(N)=O)(c1ccccc1)c1ccccn1)C(C)C`, the molecule was classed as inactive in [1], in assay [3] and in assay [6]. The Potency result in assay [10], in assay [7], in assay [11], in assay [12], in [9] and in assay [13] was “inactive” each time. Further, the Potency result (in [14]; with C2A; in the assay on CP192; with CP262; in the assay with CP286; with FAB9) was “inactive” each time. Besides, in assay [8] (at 25.7 µM (top of the series)), the activity change, negative = inhibition was 0.14% (inactive). In addition, the max response is -13.9% in [8] (setting [16]) and -14.1% in assay [8] (setting [17]). The activity, negative = inhibition in [15] (at 28.7 µM (top of the series), parasite line A) is 9.42% (inactive); in assay [15] (at 28.7 µM (top of the series), parasite line B), 2.7% (inactive).
As to `CC[C@H](CO)NC(=O)[C@H]1C=C2c3cccc4[nH]cc(c34)C[C@@H]2N(C)C1`, the outcome in assay [1], in assay [3] and in assay [6] was inactive. Besides, the figures for the activity change, negative = inhibition in assay [2] and in assay [8] (at 25.7 µM (top of the series)) were -13.5% (inactive) and 0.62% (inactive), respectively. Also, the Potency in assay [4] was > 20.6 µM (inactive); in assay [5], > 20.6 µM (inactive); in assay [9], 17.8 µM (active). In assay [7], the Potency entry was “inactive”. Besides, the max response in assay [8] (setting [16]) was 3.2%; in assay [8] (setting [17]) it was 2.54%.
Consider `c1ccc2c(c1)[nH]c1cnccc12`, for which the result in assay [1] and in assay [3] was inactive. For the same molecule, the results for the activity change, negative = inhibition in assay [2] and in [8] (at 57.5 µM (top of the series)) were 25.7% (inactive) and 0.155% (inactive), respectively. Besides, the figures for the max response in [8] (setting [16]) and in assay [8] (setting [17]) were -9.28% and -6.47%, respectively.
On to `Clc1ccc([C@@H](OCCN2CCCCC2)c2ccccc2)cc1`, for which the Potency in assay [10] was 12.6 µM (active); in [4], > 20.6 µM (inactive); in assay [5], > 20.6 µM (inactive); with CP286 it was 3.55 µM (active). Besides, the activity change, negative = inhibition in assay [2] was -74.4% (active); in assay [8] (at 25.7 µM (top of the series)), -2.71% (inactive). The molecule was called inactive in [3] and in assay [6]. Also, the figures for the max response in [8] (setting [16]) and in [8] (setting [17]) were -5.28% and -7.74%, respectively. The Potency result (in assay [12]; in assay [13]; in [14]; with C2A; in the assay with CP192; in the assay with CP262) was “inactive” each time. Further, in the assay on FAB9, the Potency result was “inactive”. Also, the activity, negative = inhibition in [15] (at 12.8 µM (top of the series), parasite line A) is -2.83% (inactive); in assay [15] (at 12.8 µM (top of the series), parasite line B) it was -13.1% (inactive).
